Measurements published in publication PMC7862700, “An all-to-all approach to the identification of sequence-specific readers for epigenetic DNA modifications on cytosine”.

Legend:
Assay in all cases: DAPPL (digital affinity profiling via proximity ligation, sequencing); 10 mM Tris-HCl pH 7.5, 50 mM NaCl, 1 mM DTT, 4% glycerol, room temperature, 30 min; GST-TFs on glutathione beads, 16-mer random dsDNA library, 0.1% formaldehyde crosslink after washing; high values mean tight binding
Details in all cases: protein: recombinant; tags: N-terminal GST; dsDNA, one strand shown
[1] = target: T1, FLI1 (Homo sapiens, UniProt Q01543 1-452)
T1 sequence: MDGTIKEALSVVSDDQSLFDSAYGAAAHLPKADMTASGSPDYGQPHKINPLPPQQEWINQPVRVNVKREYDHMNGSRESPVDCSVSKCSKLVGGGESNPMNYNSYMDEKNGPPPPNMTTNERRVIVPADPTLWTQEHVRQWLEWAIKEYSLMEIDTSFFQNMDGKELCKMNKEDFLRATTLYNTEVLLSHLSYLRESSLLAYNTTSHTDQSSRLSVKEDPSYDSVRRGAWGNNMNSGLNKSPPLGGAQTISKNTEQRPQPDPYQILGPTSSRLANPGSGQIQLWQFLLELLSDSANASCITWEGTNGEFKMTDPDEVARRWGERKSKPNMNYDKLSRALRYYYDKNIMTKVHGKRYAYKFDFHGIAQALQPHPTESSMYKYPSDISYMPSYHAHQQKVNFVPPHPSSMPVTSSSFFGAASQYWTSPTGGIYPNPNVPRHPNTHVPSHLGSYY
Summary of the method: (§1)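 Beads coated with glutathione captured GST-fused human transcription factors that had been expressed in yeast, and the factors were then given DNA barcodes and pooled with a tag-only sample. The pools were incubated with 200 nmole of a random double-stranded 16-mer DNA library in Tris/NaCl/DTT/glycerol buffer for 30 min at room temperature, washed, crosslinked with 0.1% formaldehyde and proximity-ligated with BsaI/T4 ligase at 37 °C for 1 h. PCR amplification and Illumina NextSeq500 sequencing came last. Binding signal is each hexamer's read frequency for a factor divided by its frequency for the tag-only sample.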

[2] = target: T2, ELK1 (Homo sapiens, UniProt P19419 1-428)
T2 sequence: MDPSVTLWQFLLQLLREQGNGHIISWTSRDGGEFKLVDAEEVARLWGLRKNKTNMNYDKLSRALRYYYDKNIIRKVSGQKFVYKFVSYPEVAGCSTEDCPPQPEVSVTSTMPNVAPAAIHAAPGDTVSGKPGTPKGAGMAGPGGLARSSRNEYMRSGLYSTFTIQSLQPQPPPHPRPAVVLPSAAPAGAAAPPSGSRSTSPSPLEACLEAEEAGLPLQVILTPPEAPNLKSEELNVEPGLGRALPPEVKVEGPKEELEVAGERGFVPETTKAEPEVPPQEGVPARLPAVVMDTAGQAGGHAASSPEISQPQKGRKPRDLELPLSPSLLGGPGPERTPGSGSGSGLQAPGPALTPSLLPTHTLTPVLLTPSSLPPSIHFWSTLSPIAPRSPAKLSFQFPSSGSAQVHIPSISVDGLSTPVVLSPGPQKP
Summary of the method: as §1

[3] = target: T3, GABPA (Homo sapiens, UniProt Q06546 1-454)
T3 sequence: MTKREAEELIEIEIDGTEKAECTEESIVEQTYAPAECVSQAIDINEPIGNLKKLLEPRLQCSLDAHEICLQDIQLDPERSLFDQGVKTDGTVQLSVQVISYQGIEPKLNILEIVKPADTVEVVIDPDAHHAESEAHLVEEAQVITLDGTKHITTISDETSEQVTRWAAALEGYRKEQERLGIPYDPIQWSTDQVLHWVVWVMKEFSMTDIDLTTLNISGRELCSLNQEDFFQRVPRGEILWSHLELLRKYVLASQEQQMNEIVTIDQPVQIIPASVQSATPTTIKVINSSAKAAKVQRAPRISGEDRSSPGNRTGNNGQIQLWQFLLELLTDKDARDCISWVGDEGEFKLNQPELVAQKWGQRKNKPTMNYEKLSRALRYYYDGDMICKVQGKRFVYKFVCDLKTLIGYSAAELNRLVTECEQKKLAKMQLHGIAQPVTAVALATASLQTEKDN
Summary of the method: as §1

[4] = target: T4, ERG (Homo sapiens, UniProt P11308 1-479)
T4 sequence: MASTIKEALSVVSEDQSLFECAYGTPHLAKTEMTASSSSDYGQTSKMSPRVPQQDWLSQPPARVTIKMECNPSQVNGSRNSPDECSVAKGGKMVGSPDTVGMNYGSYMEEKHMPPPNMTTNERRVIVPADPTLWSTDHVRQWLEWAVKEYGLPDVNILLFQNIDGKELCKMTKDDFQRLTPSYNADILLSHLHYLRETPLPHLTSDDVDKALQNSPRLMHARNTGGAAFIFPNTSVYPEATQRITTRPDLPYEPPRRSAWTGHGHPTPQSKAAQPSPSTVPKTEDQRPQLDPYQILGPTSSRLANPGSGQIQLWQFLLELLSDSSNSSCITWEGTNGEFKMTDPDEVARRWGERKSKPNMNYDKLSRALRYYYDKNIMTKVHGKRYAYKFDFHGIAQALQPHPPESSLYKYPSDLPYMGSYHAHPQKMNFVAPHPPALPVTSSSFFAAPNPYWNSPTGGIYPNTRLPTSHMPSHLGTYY
Summary of the method: as §1

[5] = target: ELF1 (Homo sapiens, UniProt P32519 1-619)
Chain of ELF1 (P32519 whole entry): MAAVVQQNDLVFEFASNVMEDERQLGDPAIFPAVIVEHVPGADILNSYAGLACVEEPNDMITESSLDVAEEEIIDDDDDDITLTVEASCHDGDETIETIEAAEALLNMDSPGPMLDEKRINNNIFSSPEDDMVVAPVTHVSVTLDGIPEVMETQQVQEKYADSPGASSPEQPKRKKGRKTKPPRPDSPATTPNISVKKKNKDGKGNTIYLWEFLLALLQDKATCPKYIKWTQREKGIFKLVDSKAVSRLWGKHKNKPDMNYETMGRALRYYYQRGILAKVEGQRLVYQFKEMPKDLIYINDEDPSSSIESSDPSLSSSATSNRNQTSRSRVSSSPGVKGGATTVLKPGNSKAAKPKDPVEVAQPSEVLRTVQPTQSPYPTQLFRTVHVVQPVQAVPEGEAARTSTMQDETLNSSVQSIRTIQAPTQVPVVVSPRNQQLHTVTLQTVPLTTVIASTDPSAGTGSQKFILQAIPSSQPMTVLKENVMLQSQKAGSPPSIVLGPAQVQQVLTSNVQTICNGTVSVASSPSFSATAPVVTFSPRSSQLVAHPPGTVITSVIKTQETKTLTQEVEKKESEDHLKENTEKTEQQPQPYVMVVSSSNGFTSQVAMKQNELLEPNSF
Summary of the method: as §1

[6] = target: T5, EHF (Homo sapiens, UniProt Q9NZC4 1-300)
T5 sequence: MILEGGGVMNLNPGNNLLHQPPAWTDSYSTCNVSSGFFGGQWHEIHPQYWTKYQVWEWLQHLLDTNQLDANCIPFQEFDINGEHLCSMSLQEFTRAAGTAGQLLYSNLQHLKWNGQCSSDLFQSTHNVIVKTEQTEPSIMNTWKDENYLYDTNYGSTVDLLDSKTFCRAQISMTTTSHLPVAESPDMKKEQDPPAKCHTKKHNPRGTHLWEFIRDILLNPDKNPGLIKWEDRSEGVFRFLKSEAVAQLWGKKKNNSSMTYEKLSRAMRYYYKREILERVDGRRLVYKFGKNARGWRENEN
Summary of the method: as §1

[7] = target: SPI1 (Homo sapiens, UniProt P17947 1-270)
Summary of the method: as §1

[8] = target: SPIB (Homo sapiens, UniProt Q01892 1-262)
Chain of SPIB (Q01892 whole entry): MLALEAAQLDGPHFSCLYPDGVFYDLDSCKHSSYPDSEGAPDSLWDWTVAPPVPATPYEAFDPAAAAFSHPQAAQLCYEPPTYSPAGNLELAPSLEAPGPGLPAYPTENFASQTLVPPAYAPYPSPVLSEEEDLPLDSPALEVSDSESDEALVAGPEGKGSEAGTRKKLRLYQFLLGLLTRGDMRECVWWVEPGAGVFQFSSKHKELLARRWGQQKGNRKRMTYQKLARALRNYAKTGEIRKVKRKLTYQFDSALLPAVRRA
Summary of the method: as §1

[9] = target: T6, ELK3 (Homo sapiens, UniProt P41970 1-407)
T6 sequence: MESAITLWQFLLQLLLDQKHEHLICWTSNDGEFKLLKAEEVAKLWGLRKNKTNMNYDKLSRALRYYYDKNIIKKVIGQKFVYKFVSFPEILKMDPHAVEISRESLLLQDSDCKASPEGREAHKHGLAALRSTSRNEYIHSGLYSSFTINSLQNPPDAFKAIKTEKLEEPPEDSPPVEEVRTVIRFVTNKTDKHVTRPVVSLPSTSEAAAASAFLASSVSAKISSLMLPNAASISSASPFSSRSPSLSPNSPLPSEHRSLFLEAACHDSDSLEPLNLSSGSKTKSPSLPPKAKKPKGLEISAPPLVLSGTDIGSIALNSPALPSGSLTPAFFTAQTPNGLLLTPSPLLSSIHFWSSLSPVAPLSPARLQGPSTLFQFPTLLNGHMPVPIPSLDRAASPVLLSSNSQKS
Summary of the method: as §1

GCGATG
binding signal [1]: 1.2 fold enrichment (6-mer frequency, TF over GST control) | binding signal [2]: 1.48 fold enrichment (6-mer frequency, TF over GST control) | binding signal [3]: 1.37 fold enrichment (6-mer frequency, TF over GST control) | binding signal [4]: 1.23 fold enrichment (6-mer frequency, TF over GST control) | binding signal [5]: 1.31 fold enrichment (6-mer frequency, TF over GST control) | binding signal [6]: 1.25 fold enrichment (6-mer frequency, TF over GST control) | binding signal [7]: 1.34 fold enrichment (6-mer frequency, TF over GST control) | binding signal [8]: 1.29 fold enrichment (6-mer frequency, TF over GST control) | binding signal [9]: 1.31 fold enrichment (6-mer frequency, TF over GST control)
